This is an account of results in PubChem BioAssay (NCATS).

Molecules are shown by their SMILES. Results filed as inconclusive are left out. Where a call stands in place of a potency, no number is given. Active and inactive are the calls of the source. Calls come from the whole dose curve; as a rule, active = well fitted curve in the direction sought with a large enough effect; inconclusive = small, poorly fitted or top-dose-only effect, or another doubt; inactive = no such curve, though single readings can be large; an effect the other way counts as inactive or inconclusive.

Experiment [1] concerns the target Aldehyde dehydrogenase, mitochondrial (Homo sapiens) (UniProt P05091). The experiment in a line: qHTS for Inhibitors of the Aldehyde Dehydrogenase Family (ALDH2) Primary screen (AID 2061308). Note: nearly all actives have a fitted effect of over 55% in size. Background: In qHTS, concentration-response curves come from the screen itself.
The target of experiment [2] is Retinaldehyde dehydrogenase 3 (Homo sapiens) (UniProt P47895). Kind of experiment: qHTS for Inhibitors of the Aldehyde Dehydrogenase Family (ALDH1A3) Primary screen (AID 2061315).

Regarding `CC(=O)Nc1ccccc1OC1=N[S+](=O)([O-])c2ccccc21`, the Potency result in experiment [1] and in experiment [2] was “inactive” each time.
As to `CCN(CC)CCn1c(-c2ccccc2)nc2c(NCCO)nc(C)nc21`, the Potency result in experiment [1] and in experiment [2] was “inactive” each time.
Consider `CC(=O)N1CCN(C(=O)COC(=O)c2ccc([S+](C)(=O)[O-])c([N+](=O)[O-])c2)CC1`, for which the Potency result in experiment [1] and in experiment [2] was “inactive” throughout.
For the molecule `COc1cc(O)c(C(CC(=O)N2CCC[C@@H](C)C2)c2ccc3c(c2)OCO3)c(OC)c1` (stereo partly specified), the Potency result in experiment [1] and in experiment [2] was “inactive” throughout.
Turning to `Fc1cc(Nc2nc(-c3ccncc3)nc3ccccc23)ccc1-c1ccncc1`, the Potency entry in experiment [1] and in experiment [2] was “inactive” each time.
Consider `Cn1nnnc1Sc1ncnc2scc(-c3cc4ccccc4o3)c12`, for which the Potency entry in experiment [1] and in experiment [2] was “inactive” throughout.
As for `O=C(NCCc1ccc2c(c1)OCO2)c1cc2sccc2[nH]1`, the Potency result in experiment [1] and in experiment [2] was “inactive” in each case.
As to `C[C@@]12CC[C@@H]3[C@@](CC[C@H]4[C@@]3(C)CCC[C@@]4(C)C(=O)O)(CC1=O)C2`, the Potency entry in experiment [1] and in experiment [2] was “inactive” in each case.
For `CN(Cc1nccs1)S(=O)(=O)c1ccc(Nc2nc(-c3ccccc3)cs2)cc1`, the Potency result in experiment [1] and in experiment [2] was “inactive” throughout.
For the molecule `c1nc(NCC2CCCCC2)c2cc(-c3ccc4c(c3)OCO4)ccc2n1`, the Potency result in experiment [1] and in experiment [2] was “inactive” in each case.
As to `O=C(COc1ccccc1Br)NCCc1nc2ccccc2[nH]1`, the Potency entry in experiment [1] and in experiment [2] was “inactive” throughout.
On to `COc1ccc(C2c3c(ncn(CCc4ccccc4)c3=N)Oc3ccc4ccccc4c32)cc1OC` (stereo unspecified), for which the Potency entry in experiment [1] and in experiment [2] was “inactive” throughout.
Turning to `Cc1ccccc1CSc1nc2ncc(Br)cc2[nH]1`, the Potency result in experiment [1] and in experiment [2] was “inactive” throughout.
For `Cc1cc2c(s1)c1cnn(Cc3cccc([N+](=O)[O-])c3)c(=O)c1n2C`, the Potency result in experiment [1] and in experiment [2] was “inactive” throughout.
As for `Fc1ccc(-c2ccc(Nc3nc(-c4ccncc4)nc4ccccc34)cc2F)cc1`, the Potency result in experiment [1] and in experiment [2] was “inactive” each time.
Take `O=C(Nc1ccc(-c2ccncc2)nc1)c1cccs1`: the Potency entry in experiment [1] and in experiment [2] was “inactive” in each case.
For `Cc1cnc(-c2ccccc2C(C)C)nc1N(C)Cc1ccc(-c2cccnc2)cc1`, the Potency result in experiment [1] and in experiment [2] was “inactive” in each case.
With `Nc1nc2c(c(N3CC[C@@H](N)C3)n1)CCCc1ccccc1-2`, the Potency entry in experiment [1] and in experiment [2] was “inactive” each time.
For the molecule `O=C(Nc1nc(-c2ccccc2)cs1)c1ccccc1`, the Potency result in experiment [1] and in experiment [2] was “inactive” in each case.
As to `Cc1cccc(-n2cnc3cc(C(=O)N4CCC(C(F)(F)F)CC4)ccc32)c1`, the Potency result in experiment [1] and in experiment [2] was “inactive” each time.
`Cc1ccc(-c2ccnn(CC(=O)N(C)C(C)c3ccco3)c2=O)cc1` (stereo unspecified): the Potency entry in experiment [1] and in experiment [2] was “inactive” throughout.
In the case of `O=S(=O)(c1cccc(Br)c1)N1CCN(S(=O)(=O)c2ccc3c(c2)OCCO3)CC1`, the Potency entry in experiment [1] and in experiment [2] was “inactive” throughout.
Regarding `Cc1cc2c(s1)c(C#N)c(C(=O)NCc1ccccc1F)n2C`, the Potency result in experiment [1] and in experiment [2] was “inactive” each time.
Take `O=C(O)c1ccc(O)c2ncc(N3CCCCC3CCc3ccccn3)cc12` (stereo unspecified): the Potency entry in experiment [1] and in experiment [2] was “inactive” throughout.
Consider `Cc1ccc(S(=O)(=O)Nc2cc3c(cc2C(=O)Nc2nc(-c4ccccc4)cs2)OCO3)cc1`, for which the Potency result in experiment [1] and in experiment [2] was “inactive” throughout.
As for `Cc1ccc(-c2nn3c(C)nnc3s2)cc1NC(=O)c1ccc(-c2cccc(Cl)c2)o1`, the Potency result in experiment [1] and in experiment [2] was “inactive” throughout.
In the case of `Cc1ccc(C(=O)Nc2ccc(S(=O)(=O)Nc3nccs3)cc2)cc1C`, the Potency result in experiment [1] and in experiment [2] was “inactive” throughout.
For the molecule `Cc1cc(-c2nnc3n2CCCCC3)c(C)n1-c1ccc(C#N)cc1`, the Potency result in experiment [1] and in experiment [2] was “inactive” throughout.
As for `Cc1nc(NCc2ccccc2)c2nc(-c3ccccc3)n(CCN(C)C)c2n1`, the Potency entry in experiment [1] and in experiment [2] was “inactive” throughout.
On to `O=C1CCc2cc(S(=O)(=O)Nc3ccc(Cl)cc3)ccc2N1`, for which the Potency result in experiment [1] and in experiment [2] was “inactive” each time.
Regarding `Fc1ccccc1-c1nnc2n1N=C(c1ccc(OC(F)F)c(OCC3CC3)c1)CS2`, the Potency result in experiment [1] and in experiment [2] was “inactive” in each case.
In the case of `CCCn1c(C)nc2c(NCCCN(CCO)CCO)nc(C)nc21`, the Potency entry in experiment [1] and in experiment [2] was “inactive” throughout.
For the molecule `COc1cccc(S(=O)(=O)N2CCN(S(=O)(=O)c3ccc4c(c3)OCCO4)CC2)c1`, the Potency entry in experiment [1] and in experiment [2] was “inactive” throughout.
`COc1ccc(OC)c(-c2nnc3n2N=C(c2ccc(OC)c(OC4CCCC4)c2)CS3)c1`: the Potency entry in experiment [1] and in experiment [2] was “inactive” in each case.
As for `CC(C)C[C@@H]1NC(=O)[C@@H](Cc2ccccc2)NC(=O)C(CCCCCC(=O)C2CO2)NC(=O)[C@@H]2CCCCN2C1=O` (stereo partly specified), the Potency result in experiment [1] and in experiment [2] was “inactive” in each case.
For `Cc1c(Cl)cccc1S(=O)(=O)Nc1nc(NCCc2ccccc2)nc2c1CN(Cc1ccccc1)CC2`, the Potency entry in experiment [1] and in experiment [2] was “inactive” each time.
Regarding `O=C(CN1C(=O)N/C(=C\c2cccn2-c2cccc(C(=O)O)c2)C1=O)Nc1ccccc1F`, the Potency result in experiment [1] and in experiment [2] was “inactive” in each case.
For `Cc1scc2c1C(=O)NS2(=O)=O`, the Potency entry in experiment [1] and in experiment [2] was “inactive” each time.
Consider `COc1ccc(CN(Cc2ccccc2)C(=O)c2ccc(OC)cc2O)cc1`, for which the Potency result in experiment [1] and in experiment [2] was “inactive” throughout.
On to `CC(=O)O[C@@]1(C)[C@@H]2CC(=C(C)C)C(=O)C[C@@]2(C)CC[C@H]1OC(=O)C1(C)OC1C` (stereo partly specified), for which the Potency entry in experiment [1] and in experiment [2] was “inactive” throughout.
For the molecule `O=C(Nc1ccc2ccccc2c1)Nc1nnc(-c2ccc(Cl)cc2)s1`, the Potency result in experiment [1] and in experiment [2] was “inactive” each time.
For the molecule `O=C(OCC#CCSc1nnc(-c2ccccc2Cl)o1)c1ccc(F)cc1`, the Potency result in experiment [1] and in experiment [2] was “inactive” each time.
On to `CCOc1ccc(C(=O)Nc2ccc(-c3nc4ccccc4s3)cc2)cc1[N+](=O)[O-]`, for which the Potency entry in experiment [1] and in experiment [2] was “inactive” each time.
